Assay results taken from PubChem BioAssay AID463173 (ICCB-Longwood Screening Facility, Harvard Medical School, 2010).
Screen size: about 52,000 compounds; about 4,300 (8.3%) were called active. Many of the other results were omitted from the sample, so actives are more common in it than they were. Values without a mark were called inactive. Cut-off read from the data, not from the text of the source: active = survival mostly below about 52% (no sharp cut-off); inactive = mostly above about 56%.

These compounds were tested on DeltatarO mutant (assay: S. aureus survival, RN4220 and DeltatarO strains – OD600, teichoic acid synthesis inhibitors, primary screen (AID 463173)). Details: S. aureus RN4220 wild type/DeltatarO growth, OD600, 18 h, stronger effect = lower value, screened at 18.75 µg/mL (by protocol).
Cc1ccc(OCC(=O)NCC2(N(C)C)CCCCC2)cc1C gave a survival of 83%.
O=c1[nH]c(=O)n(C2CCCCC2)c(O)c1C1=Nc2ccccc2SC(c2ccccc2)C1 (stereo not drawn) was tested, and the survival was 93%.
CCN(CC)CCn1c(=N)n(CC(O)COc2ccccc2C)c2ccccc21 (stereo not drawn) was tested, and the survival was 80%.
With CCc1ccc(CNC(=O)CN2C(=O)C3CCCCN3c3ccc(C(=O)N4CCCC4)cc32)cc1 (stereo not drawn) the survival was 75%.
For Cc1ccc(-c2ccc(=O)n(Cc3ccc(F)cc3)n2)cc1, the survival was 50%.
CCN(CC)N=Nc1ccc(NC(C)=O)cc1 showed a survival of 113%.
Cc1ccc(NC(=O)Cn2c(-c3cncs3)nc3ccccc32)c(Br)c1 gave a survival of 63%.
CC1=C(C)CC(C(=O)Nc2ccc(NC(=O)NC3CCCCC3)cc2)C(C(=O)O)C1 (stereo not drawn) gave a survival of 81%.
With CN(c1ncnc2onc(-c3cccc(Cl)c3)c12)C1CCCCC1 the survival was -17% (active).
COC(=O)c1ccccc1NC(=O)Cn1c(=O)n(-c2cccc(OC)c2)c(=O)c2c(C)c(C(=O)N(C)C)sc21 was tested, and the survival was 117%.
With Cc1ccc2oc3c(c(=O)c2c1)C1(C(=O)N(C)c2ccccc21)N(CCCO)C3=O (stereo not drawn) the survival was 51% (active).
In the case of COc1ccccc1-c1nn(CCC(=O)Nc2cccc(C(C)=O)c2)c2nc(C)cc(C)c12, the survival is reported as 69%.
Work on Cc1cccc(Nc2nn3c(=O)c4cc5c(cc4nc3s2)OCO5)c1 yielded a survival of 116%.
In the case of CCN1CCCC1CNCC(=O)NC1(C)C2CCC(C2)C1(C)C (stereo not drawn), the survival is reported as 100%.
Cn1c(NCc2cccc(Cl)c2)nc2ccccc21 gave a survival of 104%.
Cc1nc(N2CCOCC2)c2c(C(=O)NCCc3ccccc3)c(C)oc2n1 was tested, and the survival was 0% (active).
For CCc1ccc(CN2CCC(C(=O)N(C)CCc3ccc(OC)c(OC)c3)CC2)cc1, the survival was 81%.
In the case of Cn1c(=O)oc2cc(S(=O)(=O)N3CCCC(C(=O)NCc4ccc(F)cc4)C3)ccc21 (stereo not drawn), the survival is reported as 131%.
Compound CC1=C(C(=O)OCC2CCCCC2)C(c2ccc(Cl)cc2Cl)CC(=O)N1 (stereo not drawn) has a survival of 82%.
CCOC(=O)c1c(NC(=O)c2ccc(S(=O)(=O)N(CCOC)CCOC)cc2)sc2c1CC(C)(C)NC2(C)C gave a survival of 78%.
Work on CCOc1ccc(OCC)c(NC(=O)c2nnn(Cc3cc(Br)ccc3OC)c2N)c1 yielded a survival of 61%.
CCc1ccc(NC(=O)N(Cc2c[nH]c3ccccc23)C2CCCCC2)cc1 was tested, and the survival was 84%.
For COc1ccc(NC(=O)Cc2ccc(NC(=O)N3CCCCc4ccccc43)cc2)c(OC)c1, the survival was 47% (active).
